# Results reported in PubChem BioAssay AID463173 (ICCB-Longwood Screening Facility, Harvard Medical School, 2010).
# Screen size: about 52,000 compounds; about 4,300 (8.3%) were called active. This is one part of a sample in which actives are shown more often than they occur. Rule as the data show it: active = survival mostly below about 52% (no sharp cut-off); inactive = mostly above about 56%.
# Tested on: DeltatarO mutant
# Experiment: S. aureus survival, RN4220 and DeltatarO strains – OD600, teichoic acid synthesis inhibitors, primary screen (AID 463173)
# Conditions: S. aureus RN4220 wild type/DeltatarO growth, OD600, 18 h, hits give low values, screened at 18.75 µg/mL (by protocol)
row,SMILES,survival
1,COc1cc2cc(C)c(SCC(=O)N3CCN(C(=O)c4ccco4)CC3)nc2cc1OC,73% (inactive)
2,Cc1ccc(/C=C(\C#N)C(=O)NC2CCCCCC2)o1,92% (inactive)
3,COc1cc(-c2cc3n(C)c(C)c(CCC(=O)NCc4ccccc4)c(=O)n3n2)cc(OC)c1OC,92% (inactive)
4,Cc1cc2c(cc3c(SCc4ccc(Cl)cc4)nnc(C)n32)o1,57% (inactive)
5,CCOc1ccc(CNC(=O)c2ccc3c(Cl)c4c(nc3c2)CCCC4)cc1,75% (inactive)
6,CCCCNc1ccc(-c2nc(-c3ccco3)no2)cc1[N+](=O)[O-],57% (inactive)
7,CC(C)c1ccc(C2c3c(-c4ccccc4O)n[nH]c3C(=O)N2CCc2ccccc2)cc1 (centres undefined),50% (inactive)
8,Cc1ccc(-n2c(=O)c3ccc(C(=O)NCc4ccco4)cc3n(Cc3ccccc3Cl)c2=O)cc1,99% (inactive)
9,COc1ccc(OCc2ccc(-c3nc(C#N)c(N4CCC(C)CC4)o3)o2)cc1,54% (inactive)
10,COc1cccc(C(=O)NCC(=O)OCc2cc(=O)n3nc(C)sc3n2)c1,116% (inactive)
11,COc1ccccc1NC(=O)c1c(NC(=O)c2ccccc2Cl)sc2c1CCC2,78% (inactive)
12,COc1ccc(-c2nc3c(c(SCC(=O)Nc4cc(C)cc(C)c4)n2)Cc2c(CO)cnc(C)c2O3)cc1,80% (inactive)
13,CNc1oc(-c2ccc(COc3ccc(C)cc3)o2)nc1C#N,77% (inactive)
14,Cc1ccc(CN2CCC(CNC(=O)Nc3cccc(C)c3C)C2)cc1 (centres undefined),112% (inactive)
15,Cc1cccc(OC(=O)c2snnc2C)c1,88% (inactive)
16,CC(C)c1ccc(CNC(=O)c2ccc(N3CCCC3)c(NC(=O)NCc3ccccc3)c2)cc1,73% (inactive)
17,CN1CCN(C(c2ccccc2)c2sc3nc(-c4ccco4)nn3c2O)CC1 (centres undefined),75% (inactive)
18,Cc1c(Cl)cccc1N1CC(c2nc3ccccc3n2Cc2ccccc2F)CC1=O (centres undefined),41% (inactive)
19,O=S(=O)(c1ccccc1)c1nc(-c2cccs2)oc1N1CCCCC1,116% (inactive)
20,Cc1cc(C)c(Cn2c(=O)n(CCC(=O)NCc3ccc4c(c3)OCO4)c(=O)c3ccccc32)c(C)c1,108% (inactive)
21,CCCn1c(N2CCN(Cc3ccc(Cl)cc3)CC2)nc2ccccc21,91% (inactive)
22,Cc1ccc(-c2cc(C(=O)NCCc3ccccc3)c3ccccc3n2)cc1C,88% (inactive)
23,Cc1ccc2c(c1)C(=O)C(=O)N2Cc1ccc(OCCC(C)C)cc1,93% (inactive)
24,O=C(CN1C(=O)COc2ccc(S(=O)(=O)N3CCOCC3)cc21)Nc1ccc(F)c(Cl)c1,106% (inactive)

row,SMILES,survival
1,O=C(NCc1ccccc1)C(=O)NCC(c1ccco1)S(=O)(=O)c1cccs1 (centres undefined),96% (inactive)
2,Cc1cccc(NC(=O)CSc2nnc3[nH]c(=O)cc(-c4ccccc4)n23)c1C,116% (inactive)
3,Cc1ccc(N2CCN(c3cc(C)nc4c(-c5ccc(Cl)cc5)c(C)nn34)CC2C)cc1 (centres undefined),55% (inactive)
4,CCCn1c(SCc2nc(-c3ccccc3OCC)no2)nnc1-c1ccc(Cl)cc1,43% (active)
5,Cn1c(=O)c2sccc2n2c(CCCC(=O)Nc3ccc(Oc4ccccc4)cc3)nnc12,53% (inactive)
6,CN(C)c1ccc(C(CNS(=O)(=O)c2ccc(Br)cc2)N2CCOCC2)cc1 (centres undefined),74% (inactive)
7,COc1ccccc1NC(=O)c1ccc2[nH]c(C)cc(=O)c2c1,77% (inactive)
8,Cc1ccc(CNC(=O)c2nc(-c3ccc(Cl)cc3)n3c2CCCCC3)cc1,89% (inactive)
9,Cc1ccccc1C(=O)Nc1sc2c(c1C(=O)O)CCC(C(C)(C)C)C2 (centres undefined),-2% (active)
10,CCCn1cc(S(=O)(=O)c2cccc(Cl)c2)c(=O)c2cc(F)c(N3CCN(CC)CC3)cc21,115% (inactive)
11,Cc1ccc2nc(-c3ccc(Cl)c(NC(=O)COc4ccc([N+](=O)[O-])cc4)c3)oc2c1,54% (inactive)
12,Cc1cc(-c2nc3ncccc3o2)ccc1NC(=O)c1ccccc1Br,27% (active)
13,COC(=O)c1ccccc1NC(=O)c1c(NC(=O)c2ccco2)sc2c1CCC(C(C)(C)C)C2 (centres undefined),137% (inactive)
14,O=C(Nc1ccc(C(=O)N2CCN(c3cccc(Cl)c3)CC2)cc1)c1nsc2ccccc12,79% (inactive)
15,CCN1CCN(c2ccc(NS(=O)(=O)c3c(C)nc4sccn4c3=O)cc2Cl)CC1,108% (inactive)
16,Cc1cc(C)cc(NC(=O)NCCc2c(C)nn(C)c2C)c1,64% (inactive)
17,Cc1cc(N2CCCCC2)nc2ccc(NC(=O)/C=C/c3ccc(OCCC(C)C)cc3)cc12,56% (inactive)
18,Cc1cccc(N(C)C(=O)Cc2c(C(=O)O)[nH]c3ccccc23)c1,134% (inactive)
19,COc1ccc(OCC(=O)N2CCN(C(=O)c3cccc(OC)c3)CC2)cc1,72% (inactive)
20,COc1ccc(C(=O)Nc2ccc3nc(N4CCC(C)CC4)cc(C)c3c2)cc1,56% (inactive)
21,CCOCN(C(=O)Cn1c(C(C)O)nc2ccccc21)c1c(C)cccc1CC (centres undefined),83% (inactive)
22,CC1CCCCN1C(=O)Cn1nnc2c(cnn2-c2ccccc2)c1=O (centres undefined),79% (inactive)
23,COC(=O)c1ccc2nc(C)cc(Nc3ccc(O)cc3)c2c1,186% (inactive)
24,CCS(=O)(=O)N1CCc2cc(C(=O)N3CCN(c4ccccc4)CC3)ccc21,69% (inactive)

row,SMILES,survival
1,COc1ccc(NC(=O)/C(C#N)=C/c2ccc(C)o2)cc1,77% (inactive)
2,Cc1ccc(C(=O)Nc2ccccc2)cc1S(=O)(=O)Nc1ccccc1,46% (active)
3,COCCn1c(C)cc(O)c(C(c2ccccc2F)N2CCN(c3ccccc3)CC2)c1=O (centres undefined),79% (inactive)
4,CCOc1ccccc1CNS(=O)(=O)c1cnc(N)nc1,79% (inactive)
5,CCOc1ccc2cc(-c3nnc(Nc4ccc(C)cc4)s3)c(=O)oc2c1,80% (inactive)
6,COc1ccc(NC(=O)c2sc3nc(-c4cc5ccc(OC)cc5oc4=O)[nH]c(=O)c3c2C)cc1,46% (active)
7,COC(=O)c1scc(-c2ccc(C)cc2)c1S(=O)(=O)N1CCN(c2ccccc2)CC1,72% (inactive)
8,CCOC(=O)c1cccc(NC(=O)NCc2cccn2Cc2ccccc2)c1,119% (inactive)
9,Cc1cccc(CC(=O)NC2CC(=O)N(c3ccccc3)C2)c1 (centres undefined),-5% (active)
10,Cc1ccc(CCNC(=O)Cn2nc(C)c3c(C)n(-c4ccc(C)cc4)nc3c2=O)cc1,79% (inactive)
11,Cc1ccc(-c2[nH]c3ccccc3c2SCCNC(=O)c2ccc(S(=O)(=O)N(C)C)cc2)cc1,105% (inactive)
12,O=C(Nc1ccc(NC(=O)C2CC2)nc1)c1cccc(F)c1,77% (inactive)
13,CC(=O)N1CCc2cc(S(=O)(=O)NC(Cc3ccccc3)C(=O)NCc3ccccc3)ccc21 (centres undefined),79% (inactive)
14,O=C1CCC(=O)N1CNc1ccccc1,85% (inactive)
15,COc1ccc(CC(NC(C)=O)C(=O)N2CCN(C(=O)Nc3ccc(C#N)cc3)CC2)cc1 (centres undefined),99% (inactive)
16,Cc1cccc(NC(=O)C2CCCN(S(=O)(=O)c3cccc4nonc34)C2)c1C (centres undefined),119% (inactive)
17,Cc1ccc(N2CC(NC(=O)c3cccc(Cl)c3)CC2=O)cc1C (centres undefined),75% (inactive)
18,CCOc1ccc2nc(N3CCCC(C(=O)Nc4ccccc4CC)C3)sc2c1 (centres undefined),95% (inactive)
19,CCOC(=O)C1CCN(c2cc(C)c(C#N)c3nc4ccccc4n23)CC1,100% (inactive)
20,O=c1c(S(=O)(=O)c2ccccc2)cn(Cc2ccc(F)cc2)c2cc(N3CCCCC3)c(F)cc12,80% (inactive)
21,COc1ccc(-c2cc(C(=O)NCCc3ccc(OC)c(OC)c3)c3ccccc3n2)cc1,48% (active)
22,CCOc1ccccc1N(CC(=O)N1CCc2ccccc2C1)S(=O)(=O)c1ccccc1,37% (active)
23,COc1cccc(C(=O)Nc2ccc(C(=O)OCc3cc(=O)n4cc(C)sc4n3)cc2)c1,66% (inactive)
24,O=C(NCc1ccccc1Cl)C1CCCN(C(=O)c2cnn(-c3ccc(F)cc3)c2-n2cccc2)C1 (centres undefined),67% (inactive)

row,SMILES,survival
1,CC(C)(C)OC(=O)N1CCC(c2nnc(SCc3cccc(Cl)c3)o2)CC1,1% (active)
2,COc1cccc(NC(=O)N(Cc2cn(C)c3ccccc23)C2CCCCC2)c1,-12% (active)
3,CCCOc1ccc(CC2C(=O)Nc3ccc(Br)cc32)cc1 (centres undefined),0% (active)
4,CCOc1ccc(CCNC(=O)C2COc3ccccc3C2)cc1OCC (centres undefined),0% (active)
5,CCc1cccc(NC(=O)CSc2nc3ccccc3nc2N2CCCCC2)c1,-6% (active)
6,CCOC(=O)c1cc(C)n(CC2CCC(C(=O)Nc3ccc(C)cc3)CC2)c1C (centres undefined),98% (inactive)
7,O=c1c2nncn2ccn1-c1ccc(F)c(F)c1,90% (inactive)
8,Cc1cc(C)cc(NC(=O)N2CCN(C(=O)c3nsc4ccccc34)CC2)c1,88% (inactive)
9,CCc1ccc(OC(C)c2nc(-c3ccc(-n4cccc4)cc3)no2)cc1 (centres undefined),48% (inactive)
10,O=C(Cc1ccc(Cl)cc1)Nc1ccc2nn(-c3ccccc3)nc2c1,81% (inactive)
11,O=C(NCCc1ccc(Cl)cc1)c1ccc2c(c1)N(Cc1cccc(Cl)c1)C(=O)c1ccccc1S2(=O)=O,117% (inactive)
12,CCOc1ccccc1NC(=O)C1CCCN(c2ncnc3onc(-c4ccc(F)cc4)c23)C1 (centres undefined),85% (inactive)
13,CC(C)Oc1ccc(CSCCN)cc1,90% (inactive)
14,CCOC(=O)C1CCCN(S(=O)(=O)c2ccc(N3CCCCS3(=O)=O)cc2)C1 (centres undefined),55% (inactive)
15,CCN(CC)CCOC(=O)c1ccc(NC(=O)c2cc3c(s2)-c2ccccc2OC3)cc1,-7% (active)
16,Cc1cc2ccccc2n1-c1ccc(C(=O)N2CCC(C(=O)NCc3ccc(Cl)cc3)CC2)s1,67% (inactive)
17,COc1cc(OC)c(NC(=O)N2CCN3CCCCC3C2)cc1Cl (centres undefined),75% (inactive)
18,COc1ccc(Cl)cc1C(=O)CSc1nnnn1C1CCCCC1,93% (inactive)
19,Oc1ccc(Nc2nc(-c3ccc(O)cc3)cs2)cc1,1% (active)
20,CCOc1ccccc1NC(=O)Cn1cc(C(=O)c2ccc(Cl)cc2)c(=O)c2ccc(C)nc21,87% (inactive)
21,COc1ccc2[nH]c(=O)c(CN(CCO)S(=O)(=O)c3ccc(Cl)c(C(F)(F)F)c3)cc2c1,98% (inactive)
22,O=C(Nc1ccc(C(=O)OCc2cc(=O)n3nc(C4CC4)sc3n2)cc1)c1cccc(F)c1,67% (inactive)
